Where “and” joins values, the source holds several entries; their conditions need not be identical. Equal values may be shown once. Calls of active or inactive are those of the source. The calls were made as follows: active = hit-call score of the fitted dose curve at least 0.9, where 1 is the maximum; inactive = score below 0.9.

What is called AC50 is the concentration giving half of the maximal activity seen.

Read-out in this assay: Urokinase-type plasminogen activator receptor (uPAR), PLAUR (gene 5329)
The experiment in a line: BSK_BE3C_uPAR: BioMAP Diversity Plus: BE3C Assay for Urokinase-type plasminogen activator receptor (uPAR) Biomarker Activity (AID 2283039).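 As to outcome: cells exposed to compound for one day before measurement.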 The settings on record: primary human bronchial epithelial cells; actives raise or lower the signal. The method, then:
BSK_BE3C is a cell-based, multiplexed-readout assay that uses bronchial epithelial cell, a human lung primary cell, with measurements taken at 24 hours after chemical dosing in a 96-well plate.BSK_BE3CAR is an assay component measured in the BSK_BE3C assay. It measures uPAR antibody related to regulation of gene expression using ELISA technology.Data from the assay component BSK_BE3CAR was analyzed into 1 assay endpoint. This assay endpoint, BSK_BE3CAR, was analyzed with bidirectional fitting relative to DMSO as the negative control and baseline of activity. Using a type of binding reporter, gain or loss-of-signal activity can be used to understand changes in the signaling as they relate to the gene PLAUR. Furthermore, this assay endpoint can be referred to as a primary readout, because this assay has produced multiple assay endpoints where this one serves a signaling function. To generalize the intended target to other relatable targets, this assay endpoint is annotated to the cytokine intended target family, where the subfamily is plasmogen activator.
The levels of cell surface (or secreted, indicated by the prefix "s") biomarker endpoints were measured by ELISA. Overt cytotoxicity to cells in confluent adherent cultures (all systems other than the BT system) was assessed by measuring total protein levels using sulforhodamine B (SRB) staining in parallel cultures at the time of biomarker measurements, indicated as SRB endpoints. For proliferation assays for adherent cell types, individual cell types are cultured at sub-confluence and relative cell numbers quantified by SRB staining at time points optimized for each system (48 h: 3C and CASM3C systems; 72 h: BT and HDF3CGF systems; 96 h: SAg system). SRB was performed by staining cells with 0.1% SRB after fixation with 10% TCA and reading wells at 560 nm.Viability and proliferation of PBMC (T cells) was quantified by Alamar Blue reduction for the SAg and BT systems. For PBMC viability (referred to as PBMC Cytotoxicity within the assay endpoint names), cells were plated (75,000/well in a 96-well plate) and then chemical samples added for 1 h before addition of activators, SEB and TSST-1 (20 ng/mL final concentration each). Cells were incubated for 90 h. Then, Alamar Blue (20 uL/well) (Invitrogen, Cat DAL1100) was added for 6 h, and the plates were read with a fluorescence microplate reader at 546/580 nm (excitation/emission). For PBMC proliferation, cells were plated and activated as above but incubated for only 16 h prior to addition of Alamar Blue. Plates were read after 6 h.
In the case of `COc1ccc(C(=O)c2ccccc2O)c(O)c1`, the outcome was inactive.

Take `CCCCCCCCCCCCCCCCCC[N+](C)(C)C`: the result was inactive.

On to `CCC[Si](OC(C)=O)(OC(C)=O)OC(C)=O`, for which the result was inactive.

As to `COc1cc(CNC(=O)CCCC/C=C/C(C)C)ccc1O`, the result was inactive.

Turning to `Oc1cccc2ccccc12`, the outcome was inactive.

With `OC(C(F)(F)F)(C(F)(F)F)C(O)(C(F)(F)F)C(F)(F)F`, the AC50 is 14.4 µM (active) and 13.8 µM (active).

In the case of `CC[N+](CC)(CC(=O)Nc1c(C)cccc1C)Cc1ccccc1`, the outcome was inactive.

In the case of `CCCCC(CC)COC(=O)C=Cc1ccc(OC)cc1` (configuration not stated), the outcome was inactive.

In the case of `CC(C)C1OCCN1CCOC(=O)NCCCCCCNC(=O)OCCN1CCOC1C(C)C` (configuration not stated), the result was inactive.

Take `CN(C)c1ccc(C(c2ccccc2)c2ccc(N(C)C)cc2)cc1`: the result was inactive.

With `CN(C)Cc1cc(C(C)(C)C)c(O)c(C(C)(C)C)c1`, the result was inactive.

For `COc1ccccc1Oc1c(NS(=O)(=O)c2ccc(C(C)(C)C)cc2)nc(-c2ncccn2)nc1OCCO`, the outcome was inactive.

As for `Cc1c(C(N)=O)cc([N+](=O)[O-])cc1[N+](=O)[O-]`, the result was inactive.

Regarding `Sc1nc2ccccc2s1`, the outcome was inactive.

With `CCCCCCCCCC/C=C/C1CC(=O)OC1=O` (configuration not stated), the outcome was inactive.

With `Cc1cccnc1`, the result was inactive.

On to `CCCCCCC(O)CCCCCCCCCCC(=O)OC` (configuration not stated), for which the result was inactive.

Turning to `CCC(C)=NO`, the outcome was inactive.

For `COC(=O)/C=C\C(=O)OC`, the outcome was inactive.

As to `CN(C)CCC(c1ccc(Cl)cc1)c1ccccn1` (configuration not stated), the result was inactive.

For the compound `O=[N+]([O-])c1cc(S(=O)(=O)Nc2ccccc2)ccc1Nc1ccccc1`, the AC50 is 32.4 µM (active) and 31.6 µM (active).

`C1CN(CCOCCN2CCOCC2)CCO1`: the result was inactive.

Take `CC[N+](CC)(CC(=O)Nc1c(C)cccc1C)Cc1ccccc1` (tested in a mixture with another compound): the result was inactive.

For `CCCCCCCCCCC1CO1` (configuration not stated), the result was inactive.

As to `CC(C)CC(=O)CC(C)CC(C)C` (configuration not stated), the AC50 was 34.9 µM (active).

As for `O=C(C(=O)c1ccccc1)c1ccccc1`, the result was inactive.

Take `Cc1cc(-n2nc3ccc(Cl)cc3n2)c(O)c(C(C)(C)C)c1`: the outcome was inactive.

The values above are taken from PubChem BioAssay (EPA / NIEHS).
